Results filed as inconclusive are left out. Active and inactive are the calls of the source. The calls were made as follows, unless noted: active = hit-call score of the fitted dose curve at least 0.9, where 1 is the maximum; inactive = score below 0.9.
Key:
[1] = CCTE_Shafer_MEA_acute_per_network_burst_electrodes_number_mean: CCTE's Neural Acute Assay for Mean Number of Electrodes in a Network Burst, Shafer Lab (AID 2284021);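 also: curves fitted for decreases only so hits reduce electrodes per burst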
Outline: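 Percent change from baseline was computed as mean electrode count per network burst, comparing 40 min recordings before and during compound (0.03-40 uM) exposure. Cultures were rat cortical neurons at DIV 13 or 15, recorded on MEAs at 37 C with an adaptive 8x rms threshold.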

[2] = CCTE_Shafer_MEA_acute_network_burst_percentage: CCTE's Neural Acute Assay for Percentage of Network Bursts, Shafer Lab (AID 2284022);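 also: curves fitted for loss so actives lower network burst percentage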
Outline: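 Network burst percentage (spikes in network bursts divided by total spikes) recorded at 37 C over 40 min baseline and 40 min after compound, 0.03-40 uM, in rat cortical cultures at DIV 13 or 15. Analysed as percent change from baseline versus DMSO.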

[3] = CCTE_Shafer_MEA_acute_cross_correlation_area: CCTE's Neural Acute Assay for Area of Cross Correlation, Shafer Lab (AID 2284024);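 also: rat primary cortical neuron networks on 48-well MEA at DIV 13 or 15 with 40 min exposure; area under pooled inter-electrode spike cross-correlation near zero lag as percent change from own baseline; curves fitted for loss of cross-correlation area so actives lower synchrony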
Outline: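 Percent change in well-wide cross-correlation area (window around zero lag) between 40 min baseline and 40 min post-compound recordings, 37 C; rat cortical cultures on MEA at DIV 13 or 15, dosed 0.03-40 uM, wells needing >/= 10 active electrodes.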

[4] = CCTE_Shafer_MEA_acute_cross_correlation_HWHM: CCTE's Neural Acute Assay for Cross Correlation at Half Width at Half Maximum, Shafer Lab (AID 2284026);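 also: percent change per well from pre-dose baseline in spike cross-correlogram half width; hits are a decrease in cross-correlogram half width relative to DMSO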
Outline: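 Per-well percent change in cross-correlogram half width at half maximum, derived from 40-min recordings before and after compound (0.03-40 uM) at 37 C. Cultures were rat cortical neurons, DIV 13 or 15, with adaptive spike detection at 8x rms.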

[5] = CCTE_Shafer_MEA_acute_synchrony_index: CCTE's Neural Acute Assay for Synchrony, Shafer Lab (AID 2284027);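 also: network synchrony index of spontaneous spiking in primary rat cortical neurons on MEAs; fitted for loss of signal so actives lower synchrony relative to DMSO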
Outline: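 Plates equilibrated 20 min at 37 C, baseline recorded 40 min, compound (0.03-40 uM) added, then 40 min more recorded. Cells: primary rat cortical neurons, DIV 13 or 15. Per-well synchrony index change analysed in negative direction against DMSO.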

[6] = target: Estrogen receptor (Homo sapiens) (UniProt P03372); assay: CCTE_Deisenroth_AIME_384WELL_LUC_Active: CCTE's 384-well Estrogen Receptor Transactivation Assay with AIME metabolic competence (ERTA luciferase; metabolism positive), Deisenroth Lab (AID 2284030; active = hit-call score of the fitted dose curve at least 0.9, where 1 is the maximum)
Estrogen receptor (Homo sapiens), sequence (P03372 whole entry, looked up): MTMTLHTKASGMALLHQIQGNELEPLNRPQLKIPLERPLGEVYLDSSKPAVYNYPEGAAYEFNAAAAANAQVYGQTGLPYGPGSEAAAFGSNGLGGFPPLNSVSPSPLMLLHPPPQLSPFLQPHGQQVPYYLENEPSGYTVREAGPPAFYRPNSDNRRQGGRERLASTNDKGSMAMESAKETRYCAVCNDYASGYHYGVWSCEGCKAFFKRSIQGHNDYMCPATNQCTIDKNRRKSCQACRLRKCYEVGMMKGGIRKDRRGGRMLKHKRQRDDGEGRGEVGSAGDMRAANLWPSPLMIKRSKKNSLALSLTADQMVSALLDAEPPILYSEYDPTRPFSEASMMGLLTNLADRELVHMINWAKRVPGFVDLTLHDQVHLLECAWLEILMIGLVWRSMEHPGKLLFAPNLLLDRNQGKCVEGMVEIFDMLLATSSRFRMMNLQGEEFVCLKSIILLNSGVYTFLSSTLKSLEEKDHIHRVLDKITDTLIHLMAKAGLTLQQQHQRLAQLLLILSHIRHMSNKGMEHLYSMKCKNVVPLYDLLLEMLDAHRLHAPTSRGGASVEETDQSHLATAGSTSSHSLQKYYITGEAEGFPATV
Outline: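 VM7Luc4E2 breast cells were given, for 24 hours, medium pre-incubated for 2 hours with parent chemical (0.002-200 uM, 10 concentrations) and alginate-encapsulated phenobarbital/beta-naphthoflavone-induced rat hepatic S9. Luciferase gain of signal was fitted against 17beta-estradiol; n=4 or more.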

[7] = target: Estrogen receptor (Homo sapiens) (UniProt P03372); assay: CCTE_Deisenroth_AIME_96WELL_LUC_Active: CCTE's 96-well Estrogen Receptor Transactivation Assay with AIME metabolic competence (ERTA luciferase; metabolism positive), Deisenroth Lab (AID 2284023; active = hit-call score of the fitted dose curve at least 0.9, where 1 is the maximum)
Outline: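 Metabolism-positive mode: induced rat hepatic S9 in alginate microspheres conditions test solutions (0.002 - 200 uM, 10 points) for 2 hours. VM7Luc4E2 ER luciferase reporter cells then exposed 24 h; positive-direction fit against 17beta-estradiol, n=4 typical.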

[8] = target: Estrogen receptor (Homo sapiens) (UniProt P03372); assay: CCTE_Deisenroth_AIME_96WELL_LUC_Inactive: CCTE's 96-well Estrogen Receptor Transactivation Assay without AIME metabolic competence (ERTA luciferase; metabolism negative), Deisenroth Lab (AID 2284025; active = hit-call score of the fitted dose curve at least 0.9, where 1 is the maximum)
Outline: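 Metabolism-negative arm: chemicals (0.002–200 uM, 10 points) incubated 2 h with alginate-water microspheres, then medium moved onto VM7Luc4E2 cells for 24 h luciferase read-out. Positive direction vs 17beta-estradiol; n≥4 experiments.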

[9] = CCTE_Deisenroth_AIME_96WELL_CTox_Active: Cytotoxicity Assessment (CTOX) in CCTE's 96-well Estrogen Receptor Transactivation Assay with AIME metabolic competence (metabolism positive), Deisenroth Lab (AID 2284028; active = hit-call score of the fitted dose curve at least 0.9, where 1 is the maximum)
Outline: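 Cytotoxicity in VM7Luc4E2 breast cells after 24 h exposure to medium from a 2 h metabolic pre-incubation with induced rat hepatic S9 in alginate microspheres; fluorescent live-cell protease readout, 10-point series 0.002–200 uM, n=4.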

[10] = CCTE_Deisenroth_AIME_96WELL_CTox_Inactive: Cytotoxicity Assessment (CTOX) in CCTE's 96-well Estrogen Receptor Transactivation Assay without AIME metabolic competence (metabolism negative), Deisenroth Lab (AID 2284029; active = hit-call score of the fitted dose curve at least 0.9, where 1 is the maximum)
Outline: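 Metabolism-negative mode: alginate-water lids without rat S9, 2 h pre-incubation of 10-point series (0.002 - 200 uM). Conditioned medium on VM7Luc4E2 cells 24 h; loss of fluorescent live-cell protease signal marks cytotoxicity.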

Measured: AC50

CC(=O)C(C)=CC1C(C)=CCCC1(C)C (stereo not given)
active: [5] 20 µM
inactive: [1] | [2] | [3] | [4]

C[Si]1(C)O[Si](C)(C)O[Si](C)(C)O[Si](C)(C)O1
inactive: [1] | [2] | [3] | [4] | [5] | [6]

C=CCc1ccc(O)c(OC)c1
active: [2] 31.1 µM | [5] 20 µM
inactive: [1] | [3] | [4] | [6]

CC(=O)Oc1ccccc1C(=O)O
inactive: [1] | [2] | [3] | [4] | [5] | [6]

O=C(O)CCCCC(=O)O
inactive: [1] | [2] | [3] | [4] | [5]

Clc1cc(Cl)c(Cl)cc1Cl
inactive: [1] | [2] | [3] | [4] | [5] | [6]

Cc1ccc(C(C)C)c(O)c1
inactive: [1] | [2] | [3] | [4] | [5] | [6]

Cc1ccc2ncccc2c1
inactive: [1] | [2] | [3] | [4] | [5] | [6]

Nc1ccccc1N
inactive: [1] | [2] | [3] | [4] | [5]

Nc1nc(N)c2nc(CNc3ccc(C(=O)N[C@@H](CCC(=O)O)C(=O)O)cc3)cnc2n1
inactive: [1] | [2] | [3] | [4] | [5]

NS(=O)(=O)c1cc2c(cc1Cl)NCNS2(=O)=O
inactive: [1] | [2] | [3] | [4] | [5]

COc1ccc(S(=O)(=O)N2C(=O)[C@@](c3ccccc3OC)(N3C[C@H](O)C[C@H]3C(=O)N(C)C)c3cc(Cl)ccc32)c(OC)c1
inactive: [1] | [2] | [3] | [4] | [5]

NCC1(Cc2noc(=O)[nH]2)CCCCC1
inactive: [1] | [2] | [3] | [4] | [5]

CC(C)(C)c1cc(O)c(C(C)(C)C)cc1O
active: [4] 31.7 µM
inactive: [1] | [2] | [5]

CCCCCCCCCCCCCCCCCC(=O)O
inactive: [2] | [3] | [4] | [5]

COc1cc(/C=C/C(=O)CC(=O)/C=C/c2ccc(O)c(OC)c2)ccc1O
inactive: [7] | [8]
active: [9] 63 µM | [10] 93.8 µM

COc1cccc2c1C(=O)c1c(O)c3c(c(O)c1C2=O)C[C@@](O)(C(=O)CO)C[C@@H]3O[C@H]1C[C@H](N)[C@H](O)[C@H](C)O1
active: [9] 51.6 µM | [10] 68.2 µM

— PubChem BioAssay (EPA / NIEHS)
